Assay results: the OligoGym collection

target: WFDC12; assay: pooled miR-30 sensor sort-seq; sequence = guide strand; details: shRNA
Also: reference of the scale not given here.

Row | Sequence | sensor-assay potency score (higher = more potent)
1 | TTGACACATCTTCATCCTTGTT | -1.2
2 | ATGGCCTTGACACATCTTCATC | -1.78
3 | AACAACACTTCCTTTCCCCCAG | -0.813
4 | TCCTCCTTCTTCCAGTTCCTTC | -1.8
5 | TGGTCTGTGTGACACTGGGGAG | -1.92
6 | TTTAACTCCTTCCACAGCCACC | -1.29
7 | AACTCCTTCCACAGCCACCAGG | -1.44
8 | TGACACATCTTCATCCTTGTTT | 0.329
9 | TTGTCAGCTGGGCAAACCCCTG | -1.97
10 | AAGAACGAGAGACACCATGAGG | -1.13
11 | TTCACAGGAATCACACACTTGA | -0.211

target: WFDC5; assay: as above; details: shRNA

Row | Sequence | sensor-assay potency score (higher = more potent)
12 | TCTTCCTGCCAAAGACAGCAGG | -1.27
13 | TGGCTGTCTTCCACGCACTGGT | -0.871
14 | TGTAGCAGCACTTCCTGGTCAA | 0.234
15 | TTCCTGGTCAAGGGACACTGGC | -1.55
16 | TCTGTAGCAGCACTTCCTGGTC | -0.738
17 | TTTTGGTGGAGGAAGCAGCATG | -0.976
18 | TCAAGGGACACTGGCTGTCTTC | -1.2
19 | TCTGAGTCCTTGTGACACAGGT | -0.214
20 | TGACACAGGTGGTTCATGGGGC | 0.531
21 | AGTCCTTGTGACACAGGTGGTT | -1.67
22 | TTTTTGCCCGAGCAGTCTGAGT | -1.7
23 | TGTCTTCCACGCACTGGTCAGG | -1.15

target: WFDC8; assay: as above; details: shRNA

Row | Sequence | sensor-assay potency score (higher = more potent)
24 | ATCTGTGTTACATGAGTCCGGA | -0.285
25 | TATTTGAAGGGTGTGCAGCGGT | -0.17
26 | TTGTGTTTGATCTTCTTGGTCA | 0.398
27 | TTGGGTTTATCAATCTTGGTAC | 0.104
28 | TGGATTCACAACATTTGTCTGT | -0.069
29 | TCTCTTTGGGACATAACCCTGG | -0.176
30 | TTAACAATTAACATGCAGGCCG | -0.341
31 | AAACCTTTTTTGACTGTCCAGG | -1.14
32 | TAACAATTAACATGCAGGCCGT | -0.862
33 | TACATTTCAGTCCACAATGTGA | -1.04
34 | TTTTTGACTGTCCAGGCCCTGG | -1.19
35 | TTGTCCATCCTTAACAATTAAC | -1.71

target: WFIKKN1; assay: as above; details: shRNA

Row | Sequence | sensor-assay potency score (higher = more potent)
36 | TTCTTGACGCGCTTCTCGCTGG | -0.797
37 | TTGCCATACATCTGATCAGGGC | -0.931
38 | TCGCTGGTGACTCTGCTTCTCC | -1.48
39 | TGATGCAGCACTTCTCAGCAGC | -0.485
